According to PubChem BioAssay (Tox21):
Results filed as inconclusive are left out. A call without a number means that no potency is given here. The source made the active and inactive calls. Calls come from the whole dose curve; as a rule, active = well fitted cell-killing curve with a large enough effect in the repeat runs; inconclusive = weak or mixed curves; inactive = no such curve, though single readings can be large or run the other way.

Assay: qHTS assay to identify small molecule antagonists of the androgen receptor (AR) signaling pathway - cell viability counter screen (AID 743033; note: nearly all actives have a fitted effect of over 45% in size)
Details: AR-bla HEK293 viability, CellTiter-Glo luminescence, 16 h; series mostly up to 58.5 µM
Text: National Center for Advancing Translational Sciences [NCATS]
NIH Chemical Genomics Center [NCGC]
U.S. Environmental Protection Agency [EPA]
National Institutes of Environmental Health Sciences [NIEHS]
National Toxicology Program [NTP]
U.S. Food and Drug Administration [FDA]
Androgen receptor (AR), a nuclear hormone receptor, plays a critical role in AR-dependent prostate cancer and other androgen related diseases. Endocrine disrupting chemicals (EDCs) and their interactions with steroid hormone receptors like AR may cause disruption of normal endocrine function as well as interfere with metabolic homeostasis, reproduction, developmental and behavioral functions. To identify the compounds that inhibit AR signaling, GeneBLAzer AR-UAS-bla-GripTite cell line (Invitrogen, Carlsbad, CA, USA) containing a beta-lactamase reporter gene under control of an Upstream Activator Sequence (UAS) stably integrated into HEK293 cells was used to screen the Tox21 10K compound library. The cytotoxicity of the Tox21 compound library against the AR-bla cell line was tested in parallel by measuring the cell viability using CellTiter-Glo assay in the same wells.
Tox21 Assay Protocol Summary:
AR-bla cells were dispensed at 2,000 cells/5 uL of assay medium per well into black wall/clear-bottom 1536-well plates using a Multidrop Combi (ThermoFisher Scientific, Waltham, MA) dispenser. After the assay plates were incubated at a 37C and 5% CO2 for 4 hr, 23 nL of compounds dissolved in DMSO, positive controls or DMSO only was transferred to the assay plate by a Pintool station (Kalypsys, San Diego, CA), followed by addition of 1 uL of agonist (R1881) in culture medium using a Bioraptr Flying Reagent Dispenser (FRD) workstation (Beckman Coulter, Indianapolis, IN, USA). The plates were incubated at a 37C and 5% CO2 for 16 h. After 1 uL of LiveBLAzerTM B/G FRET substrate was added using a Bioraptr FRD, the plates were incubated at room temperature for 2 h and fluorescence intensity was measured by an Envision plate reader (PerkinElmer, Shelton, CT). For cell viability readout that measures cytotoxicity, 4 ul/well of CellTiter-Glo reagent was added into the assay plates using a Bioraptr FRD. After 30 min incubation at room temperature, the luminescence intensity in the plates was measured using a ViewLux (PerkinElmer) plate reader.

SMILES | Potency
C#CC(C)(C)O | inactive
COC(=O)c1ccc(CBr)cc1 | inactive
CCN(CCO)CCn1c(Cc2ccccc2)nc2c1c(=O)n(C)c(=O)n2C | inactive
CCC1(CC)C(=O)C=CNC1=O | inactive
O=C(NC(O)C(Cl)(Cl)Cl)NC(O)C(Cl)(Cl)Cl (stereo not given) | inactive
Cn1c(N)nc2c3cccnc3ccc21 | inactive
CCC(C)(C#N)N=NC(C)(C#N)CC (stereo not given) | inactive
CCOC(=O)CC(SP(=S)(OC)OC)C(=O)OCC (stereo not given) | inactive
CC(C)(C)NC[C@H](O)c1ccc(O)cc1Cl | inactive
ClC(Cl)(Cl)Cl | inactive
O=c1[nH]c2ccccc2o1 | inactive
COc1cccc(C=O)c1 | inactive
CC1N=C(N)OC1c1ccccc1 (stereo not given) | inactive
CC(C)[N+](C)(CCC(C(N)=O)(c1ccccc1)c1ccccc1)C(C)C | inactive
CN(C)C1CCCCC1 | inactive
COC(=O)c1ccccc1CS(=O)(=O)NC(=O)Nc1nc(OC)cc(OC)n1 | inactive
C/C=C/CC#N | inactive
CC(=O)CN(CC(C)=O)N=O | inactive
CC[C@H](O)C(C[C@H](C)N(C)C)(c1ccccc1)c1ccccc1 | inactive
O=C(Cl)/C=C/C(=O)Cl | inactive

SMILES | Potency
CC#Cc1cc(C)nc(Nc2ccccc2)n1 | inactive
CON(C)C(=O)Nc1ccc(Br)cc1 | inactive
CCCC[N+](=O)[O-] | inactive
ClCCCCl | inactive
Cc1ccc(-c2nc3ccc(C)cn3c2CC(=O)N(C)C)cc1 | inactive
OCC(Cl)CCl (stereo not given) | inactive
C=CC(=O)OCCN(C)C | inactive
N#CN | inactive
COc1ccc(CN2CCNCC2)c(OC)c1OC | inactive
C=C(Cl)CSC(=S)N(CC)CC | inactive
CN1COCN(Cc2cnc(Cl)s2)/C1=N\[N+](=O)[O-] | inactive
BrCc1ccc(Br)cc1 | inactive
S=C=S | inactive
CC(C)N(Cc1ccccc1)C(=O)C(C)(C)C | inactive
CC(C)c1ccc(O)cc1 | inactive
CCNc1nc(NCC)nc(SC)n1 | inactive
C=CCN1CC[C@]23CCCC[C@H]2[C@H]1Cc1ccc(O)cc13 | inactive
CCCCCCCC(=O)Cl | inactive
NNCc1ccccc1 | inactive
CCC(=O)OC1(c2ccccc2)CCN(C)CC1 | inactive
